Activity calls are given as the source filed them.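 The calls were made as follows: active = EC50 at most 10 µM with response changing by at least 30 points across doses, from an acceptable curve fit; inactive = the rest.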
Target: Cell division control protein 42 homolog (Homo sapiens) (UniProt P60953)
Test: Cdc42 wildtype GTP-binding inhibitors, late-stage follow-up, mechanism study for Ras-family GTPase inhibitor project, biochemical, compound preincubation comparison, flow cytometry beads, Bodipy-FL-GTP (AID 720712)
Conditions: GST-Cdc42 beads, EDTA, protocol B; series mostly up to 100 µM

Sequence of Cell division control protein 42 homolog (Homo sapiens) (P60953 whole entry, looked up): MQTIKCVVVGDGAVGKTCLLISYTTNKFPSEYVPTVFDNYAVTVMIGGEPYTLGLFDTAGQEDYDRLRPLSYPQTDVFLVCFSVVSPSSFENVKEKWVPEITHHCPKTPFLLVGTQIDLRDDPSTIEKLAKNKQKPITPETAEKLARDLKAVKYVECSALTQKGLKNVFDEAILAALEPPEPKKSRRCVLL

## CC1(C)Cc2c(sc(NC(=S)NC(=O)c3cccc(N=[N+]=[N-])c3)c2C(=O)O)CO1
  outcome: inactive

## CC1(C)Cc2c(sc(NC(=S)NC(=O)c3ccc(N=[N+]=[N-])cc3)c2C(=O)O)CO1
  outcome: inactive

Source: PubChem BioAssay AID720712 (NMMLSC, 2013)
